Measured values reported in PubChem BioAssay AID1347156 (National Center for Advancing Translational Sciences (NCATS), 2019).
Inconclusive results are not listed. The source made the active and inactive calls. Calls follow the shape of the dose curve; as a rule, active = well fitted cell-killing curve with a large enough effect; inconclusive = small, poorly fitted or top-dose-only effect; inactive = flat fitted curve, though single readings scatter.

Experiment: DAPI mCherry counterscreen qHTS for Zika virus inhibitors; also: nearly all actives have a fitted effect of over 55% in size
Conditions: Vero cells, DAPI nuclear count cytotoxicity, imaging 48-72 h; series mostly up to 32.6 µM
Source text: Assay Submitters (PI): Avindra Nath, Ph.D., National Institute of Neurological Disorders and Stroke (NINDS), Bethesda, MD Radhakrishnan Padmanabhan, Ph.D., Georgetown University (GU), Washington D.C. Zika Virus causes congenital defects, including microcephaly and is associated with Guillain-Barre syndrome, eningoencephalitis and myelitis in infected adult. […] Using a target-based approach, we hope to establish a screening paradigm to uncover novel, cell-active NS2B-NS3 protease (Zika Virus) specific inhibitors from NCATS' collection of small molecules using qHTS. […] Four assay panel was created to identify potential Zika Virus inhibitors. Namely, (1) GU unlinked NS2B-NS3 AMC tagged protease qHTS, (2) GU unlinked NS2B-NS3 Rhodamine tagged protease qHTS, (3) NINDS linked NS2B-NS3 AMC tagged protease qHTS, (4) NINDS linked NS2B-NS3 Rhodamine tagged protease qHTS. Active compounds were re-acquired and re-screened to confirm inhibition. Inhibitors were further screened against various confirmatory and counterscreens in dose response format. […] A DAPI (mCherry counterscreen) which determine Vero cell cytotoxicity was used to exclude false positive compounds. […] Early Translation Branch (ETB) National Center for Advancing Translational Sciences (NCATS), Rockville, MD National Institute of Health (NIH), Bethesda, Maryland
384 well ZIKV-mCherry & mCherry DAPI counterscreen: We have developed a new orthogonal imaging assay in 384-well plate format, which uses recombinant virus ZIKV-mCherry in Vero cells. Briefly, 30 microL of Vero cells derived from a green monkey cell line, were dispensed by Multidrop Dispenser into a clear solid bottom black 384 well plate (ultracarrier, Perkin Elmer LifeSciences) at a concentration of 5,000 cells per well. The plate was incubated overnight in a CO2 incubator at 37 degrees C. Compounds were delivered as a 126 nL DMSO solution by Kalypsys pintool transfer. Following compound transfer, 10 microL of ZIKV-mCherry was added at an MOI of 1 and incubated in a CO2 incubator for 48-72 hrs at 37 degrees C. After sufficient incubation of infected cells in test plates, 8 microL of 32% PFA was dispensed into assay plates to fix cells and incubated for 20 min at room temperature. Plates were washed 3 times with PBS using BioTek EL406 microplate washer/dispenser. After washing, 30 microL of PBS with 0.01% TX-100 containing Hoechst dye was dispensed into the each well of the plates for nuclear staining. 384-well plates were imaged on an automated, widefield high content imager (INCell 2200, GE Healthcare) using a 10x/0.45 NA lens and standard DAPI (nuclear stain) and mCherry (cy5) excitation and emission filters. The TIFFs were quantitated using the canned Multi Target Analysis protocol (GE Investigator Workstation software v3.7.2). Briefly, nuclei from the DAPI channel were identified using top hat segmentation and a sensitivity setting of 96 and minimum size area of 35 microm2. A recombinant Zika viral infection was monitored in the Cy5 channel (cells) using a 2 microm collar dilation from the nuclear bitmap. mCherry objects with an average nuclear RFU intensity above 450 (3 stdev above mean negative control wells) were considered "mcherry positive" and data was analyzed by percent infection rate.
% is scaled to controls: 0 for no effect and ±100 for the full control effect; potency is read from the fitted curve at half-maximal effect.

| Structure (SMILES) | Potency |
| --- | --- |
| CC(C)=CCCC1(C)C=Cc2c(O)c3c(c(CC=C(C)C)c2O1)OC12C(=CC4CC1C(C)(C)OC2(C/C=C(/C)C(=O)O)C4O)C3=O (stereo not drawn) | 3.16 µM (active) |
| O=C(O)C(=O)c1cn(Cc2ccccc2)c2ccc(-c3ccc(OC(F)(F)F)cc3)cc12 | 28.2 µM (active) |
| O=c1c(C2CC(c3ccc(-c4ccc(Br)cc4)cc3)Cc3ccccc32)c(O)sc2ccccc12 (stereo not drawn) | 8.91 µM (active) |
| CC(=O)c1c(O)c(C)c(O)c(Cc2c(O)c3c(c(C(=O)/C=C/c4ccccc4)c2O)OC(C)(C)C=C3)c1O | 14.1 µM (active) |
| Cc1cc(SCc2sc(-c3ccc(C(F)(F)F)c(F)c3)nc2C)ccc1OCC(=O)O | 14.1 µM (active) |
| O=C1OC(c2ccc(O)c(S(=O)(=O)O)c2)(c2ccc(O)c(S(=O)(=O)O)c2)c2c(Br)c(Br)c(Br)c(Br)c21 | inactive |
| O=c1c(O)c(-c2ccc(O)c(O)c2)oc2c(O)c(O)cc(O)c12 | inactive |
| CC1=C(O)C(=O)C=C2C1=CC=C1[C@@]2(C)CC[C@@]2(C)[C@@H]3C[C@](C)(C(=O)O)CC[C@]3(C)CC[C@]12C | 1.12 µM (active) |
| CCCCCOc1cc2c(cc1-c1cc(/C=C/C(=O)O)ccc1O)C(C)(C)CCC2(C)C | 15.8 µM (active) |
| O=C(O)c1cc(Oc2ccc(C(F)(F)F)cc2Cl)ccc1[N+](=O)[O-] | inactive |
| CC(C)=CCC[C@]1(C)C=Cc2c(O)c3c(c(CC=C(C)C)c2O1)O[C@]12C(=C[C@@H]4CC1C(C)(C)O[C@@]2(C/C=C(/C)C(=O)O)C4=O)C3=O | 1.12 µM [infected with Zika reporter virus, MOI 1] (active) |
| N[C@@H](Cc1ccc(Oc2cc(I)c(O)c(I)c2)c(I)c1)C(=O)O | inactive |
| O=C(Nc1ccc(Br)cc1)c1cc(Br)cc(Br)c1O | 8.91 µM (active) |
| C[C@H]1[C@H]2Cc3ccc(O)cc3[C@]1(C)CCN2CCc1ccccc1 | 22.4 µM (active) |
| O=c1oc2ccccc2c(O)c1C(CC(O)c1ccc(-c2ccc(Br)cc2)cc1)c1ccccc1 (stereo not drawn) | 15.8 µM (active) |
| CNc1ccc2oc(C[C@@H]3OC4(CC[C@@H]3C)O[C@H]([C@@H](C)C(=O)c3ccc[nH]3)[C@H](C)C[C@H]4C)nc2c1C(=O)O (stereo partly drawn) | 1 µM (active) |
| O=C1C(I)=CC(=C(c2cc(I)c(O)c(I)c2)c2ccccc2C(=O)O)C=C1I | 25.1 µM (active) |
| CN(C)[C@@H]1C(=O)C(C(N)=O)=C(O)[C@@]2(O)C(=O)C3=C(O)c4c(O)cccc4[C@@](C)(O)[C@H]3[C@H](O)[C@@H]12 | inactive |
